# According to PubChem BioAssay (NCATS):
# “And” between values parts separate entries of the source, which are not always exact repeats. Identical values can stand only once. Results filed as inconclusive are left out. A call without a number means that no potency is given here. More than one record can exist for a structure, and the calls need not agree. The source made the active and inactive calls. The call rests on the fitted dose curve; in most records, active means well fitted curve in the direction sought with a large enough effect; inconclusive means small, poorly fitted or top-dose-only effect, or another doubt; inactive means no such curve, though single readings can be large; an effect the other way counts as inactive or inconclusive.
# What was measured:
# [1] = NS1 protein of Zika virus - qHTS assay to identify small molecule inhibitors in human HEK 293 cells (AID 1347053); further: nearly all actives have a fitted effect of over 55% in size
# Procedure, shortened: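 Compound-treated (1 h pre-infection) HEK 293 cells infected with ZIKV MR766, MOI = 0.5; after 24 h at 37 C, NS1 read by TR-FRET; data normalized to uninfected and infected controls.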
# [2] = qHTS of pediatric cancer cell lines to identify multiple opportunities for drug repurposing: Primary screen for TC32 cells (AID 1347089); further: nearly all actives have a fitted effect of over 60% in size
# Procedure, shortened: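 TC32 cells, 500-1,000/well in growth medium, compound-treated 48 h at 37 °C; viability from CellTiter-Glo luminescence. Primary screen: MIPE 11-point (0.78 nM–46 µM final), NPC 8-point (0.59 nM–46 µM final); confirmatory at 11-point dilutions.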
# [3] = qHTS of pediatric cancer cell lines to identify multiple opportunities for drug repurposing: Primary screen for DAOY cells (AID 1347090); further: nearly all actives have a fitted effect of over 55% in size
# Procedure, shortened: (§1)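 Cell viability, CellTiter-Glo luminescence; 500-1,000 cells/well, 8- or 11-point titration, 48 h compound exposure at 37 degrees C, 5% CO2. Controls: DMSO neutral, bortezomib 2.3 µM final as positive.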
# [4] = qHTS of pediatric cancer cell lines to identify multiple opportunities for drug repurposing: Primary screen for SJ-GBM2 cells (AID 1347091)
# Procedure, shortened: as §1
# Potency means the concentration at half of the fitted maximal effect.
SMILES,Potency [1],Potency [2],Potency [3],Potency [4]
O=S(=O)(O)CCS,inactive,inactive,inactive,inactive
CN(Cc1cc(Br)cc(Br)c1N)C1CCCCC1,inactive,inactive,inactive,inactive
Cc1cc(NS(=O)(=O)c2ccc(N)cc2)no1,inactive,inactive,inactive,inactive
Cn1nnc2c(C(N)=O)ncn2c1=O,inactive,inactive,inactive,inactive
CCC(=O)O[C@]1(C(=O)SCF)[C@H](C)C[C@H]2[C@@H]3C[C@H](F)C4=CC(=O)C=C[C@]4(C)[C@@]3(F)[C@@H](O)C[C@@]21C,inactive,inactive,inactive,inactive
C#CCN[C@@H]1CCc2ccccc21,inactive,inactive,inactive,inactive
COC(=O)Nc1nc2ccc(Sc3ccccc3)cc2[nH]1,inactive,1.33 µM (active) and 2.62 µM (active),1.06 µM (active),0.833 µM (active)
CCOC(=O)c1ccc(C#Cc2ccc3c(c2)C(C)(C)CCS3)nc1,inactive,inactive,inactive,inactive
Cn1c(=O)c2c(ncn2CC(O)CO)n(C)c1=O (stereo not drawn),inactive,inactive,inactive,inactive
COc1ccccc1OCC(O)COC(N)=O (stereo not drawn),inactive,inactive,inactive,inactive
C[C@@H](CN1CC(=O)NC(=O)C1)N1CC(=O)NC(=O)C1,inactive,inactive,inactive,inactive
COc1ccc2c(c1)c(CC(=O)OCC(=O)O)c(C)n2C(=O)c1ccc(Cl)cc1,inactive,inactive,inactive,inactive
COc1cc(NS(=O)(=O)c2ccc(N)cc2)nc(OC)n1,inactive,inactive,inactive,inactive
CN(C)c1ccc(C(=C2C=CC(=[N+](C)C)C=C2)c2ccc(N(C)C)cc2)cc1,inactive and 3.72 µM (active),2.64 µM (active) and 1.17 µM (active),2.66 µM (active) and 1.48 µM (active),1.33 µM (active) and 372 nM (active)
CC1(C)[C@H](C(=O)O)N2C(=O)C[C@H]2S1(=O)=O,inactive,inactive,inactive,inactive
CC(C)C1CCC(C(=O)N[C@H](Cc2ccccc2)C(=O)O)CC1 (stereo partly drawn),inactive,inactive,inactive,inactive
CC(=O)Oc1ccccc1C(=O)Nc1ncc([N+](=O)[O-])s1,inactive,inactive,13.6 µM (active),8.55 µM (active)
S=P(N1CC1)(N1CC1)N1CC1,inactive,inactive,inactive,inactive
CC1=CC(=O)c2ccccc2C1=O,–,inactive,inactive,23.5 µM (active)
C[C@]12C=CC(=O)C=C1CC[C@@H]1[C@@H]2C(=O)C[C@@]2(C)[C@H]1CC[C@]2(O)C(=O)CO,–,inactive,inactive,inactive
COc1cc(NCc2ccc3nc(N)nc(N)c3c2C)cc(OC)c1OC,–,2.94 µM (active) and 33.3 nM (active),3.72 µM (active) and 133 nM (active),2.64 µM (active) and 29.9 nM (active)
O=C(O)c1cccnc1,–,inactive,inactive,inactive
CCOC(=O)c1ccc(OC(=O)CCCCCN=C(N)N)cc1,–,inactive,inactive,inactive
CCCN[C@H]1CCc2nc(N)sc2C1,–,inactive,inactive,inactive
CN(CCOc1ccc(CC2SC(=O)NC2=O)cc1)c1ccccn1 (stereo not drawn),–,inactive,inactive,inactive
CC(C)(Sc1cc(C(C)(C)C)c(O)c(C(C)(C)C)c1)Sc1cc(C(C)(C)C)c(O)c(C(C)(C)C)c1,–,inactive,inactive,inactive
CC(N)C12CC3CC(CC(C3)C1)C2 (stereo not drawn),–,inactive,inactive,inactive
CCC(=O)O[C@]1(C(=O)CCl)[C@@H](C)C[C@H]2[C@@H]3CCC4=CC(=O)C=C[C@]4(C)[C@@]3(F)[C@@H](O)C[C@@]21C,–,inactive,inactive,inactive

SMILES,Potency [1],Potency [2],Potency [3],Potency [4]
CCOC(=O)[C@H](CCc1ccccc1)N[C@H]1CCc2ccccc2N(CC(=O)O)C1=O,–,inactive,–,23.5 µM (active)
Oc1c(Cl)cc(Cl)c2cccnc12,–,–,4.22 µM (active) and 9.35 µM (active),8.41 µM (active) and 11.8 µM (active)
N=C(N)c1ccc(OCCCCCOc2ccc(C(=N)N)cc2)cc1,–,–,–,inactive
OC(Cn1cncn1)(Cn1cncn1)c1ccc(F)cc1F,–,inactive,inactive,inactive
CNCC[C@H](Oc1cccc2ccccc12)c1cccs1,–,inactive,–,inactive
CNNCc1ccc(C(=O)NC(C)C)cc1,–,inactive,inactive,inactive
Cc1nnc(C(=O)NC(C)(C)c2nc(C(=O)NCc3ccc(F)cc3)c(O)c(=O)n2C)o1,–,inactive,inactive,inactive
CCCCCCNC(=O)n1cc(F)c(=O)[nH]c1=O,–,–,inactive,inactive
O[C@@H](CNC[C@H](O)[C@H]1CCc2cc(F)ccc2O1)[C@@H]1CCc2cc(F)ccc2O1,–,inactive,inactive,20.9 µM (active)
O=C(NCC1CN(c2ccc(N3CCOCC3=O)cc2)C(=O)O1)c1ccc(Cl)s1 (stereo not drawn),–,inactive,inactive,inactive
O=C(O)c1cc(=O)[nH]c(=O)[nH]1,–,inactive,inactive,inactive
Nc1ccc(S(=O)(=O)Nc2ccccn2)cc1,–,inactive,inactive,inactive
CNS(=O)(=O)Cc1ccc2[nH]cc(CCN(C)C)c2c1,–,inactive,inactive,inactive
Cc1onc(-c2ccccc2Cl)c1C(=O)N[C@@H]1C(=O)N2[C@@H]1SC(C)(C)[C@@H]2C(=O)O,–,inactive,inactive,inactive
O=C(N[C@H](CO)[C@H](O)c1ccc([N+](=O)[O-])cc1)C(Cl)Cl,–,inactive,inactive,inactive
O=S(=O)(c1cccc2cnccc12)N1CCCNCC1,–,inactive,inactive,inactive
COCCCOc1cc(C[C@@H](C[C@H](N)[C@@H](O)C[C@H](C(=O)NCC(C)(C)C(N)=O)C(C)C)C(C)C)ccc1OC,–,inactive,inactive,inactive
COc1cnc(NS(=O)(=O)c2ccc(N)cc2)nc1,–,inactive,inactive,inactive
C[C@@H](NCCCc1cccc(C(F)(F)F)c1)c1cccc2ccccc12,–,–,–,inactive
CCn1cc(C(=O)O)c(=O)c2cc(F)c(N3CCNCC3)nc21,–,inactive,inactive,inactive
NC1(c2ccc(-c3nc4ccn5c(=O)[nH]nc5c4cc3-c3ccccc3)cc2)CCC1,–,–,18.7 µM (active),5.26 µM (active) and 13.3 µM (active)
O=C(O)CSCC(=O)NC1CCSC1=O (stereo not drawn),–,inactive,inactive,inactive
CC(C)(C#N)c1cc(Cn2cncn2)cc(C(C)(C)C#N)c1,–,inactive,inactive,inactive
O=c1cc(O)c(Cl)c[nH]1,–,inactive,–,inactive
CO[C@@]12[C@H](COC(N)=O)C3=C(C(=O)C(C)=C(N)C3=O)N1C[C@@H]1N[C@@H]12,–,inactive,9.35 µM (active),14.8 µM (active)
COc1ncnc(NS(=O)(=O)c2ccc(N)cc2)c1OC,–,inactive,inactive,inactive
O=C(O)CCn1c2c(c3ccccc31)C[C@H](NS(=O)(=O)c1ccc(F)cc1)CC2,–,inactive,inactive,inactive
